# Assay outcomes: PubChem BioAssay, several laboratories
# Most compounds without a hit are left out; they make up all but 3% or so of the library.
# MITF TRPM1 HTS: activators of MITF-driven TRPM1 promoter reporter, primary screen, cell-based, SK-MEL-5, luciferase, single point | activation, % at 12.5 µM | 0.75% of 300,000 active | SK-MEL-5 TRPM1-promoter luciferase, 24 h; % of positive control, neutral wells = 0;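 active means mean activation of at least 80% with every replicate also reaching 80%; inconclusive means mean reaches 80% but some replicate falls short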;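 further: 0% = neutral control wells and 100% = parthenolide positive control wells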
# TWEAK Fn14 block: inhibitors of TWEAK-Fn14 signaling, primary screen, luciferase reporter cells, uHTS; inhibition, % at 10 µM; 2% of 360,000 active; TWEAK-stimulated Fn14 reporter cells, luciferase luminescence, 8 h; in the data active means inhibition above about 50%
# MITF TRPM1 inh: inhibitors of MITF-dependent TRPM1 promoter reporter, primary screen, cell-based, SK-MEL-5, single point, luciferase; SK-MEL-5 TRPM1 promoter luciferase, 24 h; inhibition, % at 12.5 µM; 0.83% of 330,000 active; AID 488899, 2010;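 active means mean inhibition across replicates of 60% or more, whatever share of single replicates reaches that level; inconclusive means some that reach 60%, reason not given; inactive means mean inhibition across replicates below 60%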
# EBV LMP1 NFkB: EBV LMP1-driven NF-kappaB luciferase reporter inhibitors, primary screen, cell-based, luminescence, single point | AID 504558, 2011 | inhibition, % at 12.5 µM | LMP1-induced NF-kappaB luciferase reporter cells | 0.69% of 350,000 active; in the data active means inhibition above about 41%; inconclusive means no clear call, values can overlap the other calls;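 further: 0% = neutral control wells and 100% = reference inhibitor control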
# LGR2 inh: inhibitors of bursicon-induced LGR2 CRE-luciferase signal, primary screen, cell-based, HEK293, CRE-luciferase reporter, bursicon stimulation. inhibition, % at 9.99 µM. bursicon-stimulated, 4 h. 0.35% of 380,000 active;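 active means drop in luminescence signal, shown as inhibition above about 50% in the replicate tests, limit read from the data, passing the limit was not always enough; inconclusive means probably only some replicates passing the limit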;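 further: agonist challenge used bursicon conditioned medium at about half maximal strength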
# TROY NFkB inh: inhibitors of TROY-driven NF-kB signaling, primary screen, Q293 LMP1-TROYcd cells, NF-kB luciferase, uHTS; Q293 LMP1-TROYcd NF-kB luciferase reporter, 4 h; inhibition, % at 10 µM; 0.98% of 360,000 active; AID 1347056, 2019;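 active means compounds whose plate-normalised and pattern-corrected inhibition of the luciferase reporter signal at the single screening dose is 50% or more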
# Numbers without * were called inactive; ? = inconclusive; · = no result shown.
SMILES,MITF TRPM1 HTS,TWEAK Fn14 block,MITF TRPM1 inh,EBV LMP1 NFkB,LGR2 inh,TROY NFkB inh
CCCN1C[C@@H](C)[C@@H](OC)CN(C)C(=O)c2ccc(NC(=O)C3CC3)cc2OC[C@@H]1C,·,·,·,·,-2.1,·
C=CCN(CC=C)C(=S)NC(=O)/C=C/c1ccccc1,2.7,11.4,-1.2,0.2,-4.6,0.7
Fc1cc(Br)ccc1COc1ccc(-c2nnco2)cc1,118.8*,-28.6,-118.3,-15.4,-62.5,-73.4
COc1cc(NC(=O)COc2cc(O)c3c(c2)OC(C)(C)CC3=O)cc(OC)c1OC,-66.7,77.8*,72.2*,19.9,38.3,48.4
Cc1cc(NCCCN2CCOCC2)n2c(nc3ccccc32)c1C#N,-13.0,-18.2,12.5,-10.0,·,-11.4
Cc1ccc(NS(=O)(=O)c2cc([N+](=O)[O-])ccc2NNC(=S)Nc2cc(C)ccc2C)c(C)c1,-37.6,67.8*,36.5,15.8,40.4,53.4*
O=C(Nc1nccs1)c1ccc(-c2ccc(F)cc2)o1,141.8*,28.7,-140.4,-57.7,-50.5,-76.9
Cc1cc(C)nc(NC(N)=NC(C)c2ccccc2)n1 (centres undefined),·,·,·,·,-13.0,·
Cc1ccc(Sc2cc(NCCCO)c([N+](=O)[O-])c3nonc23)cc1,-12.1,54.5*,12.9,13.5,9.4,20.6
CCOC(=O)N1CCN(c2ccc(S(=O)(=O)N(Cc3ccccc3)Cc3ccccc3)cn2)CC1,-18.7,41.9,18.3,23.0,·,62.3*
CCOc1ccc(CN(C)CC(=O)Nc2cc(OC)c([N+](=O)[O-])cc2C)cc1,-7.1,39.3,9.7,2.7,7.0,26.4
COc1cc(/C=C2/C(=O)c3cccc([N+](=O)[O-])c3C2=O)c(Br)cc1O,-47.5,57.5*,49.0,-13.9,-2.6,28.4
C/C=C/c1ccc([C@H]2[C@@H](CO)N(C(C)=O)C23CN(C(=O)NC2CCCC2)C3)cc1,·,·,·,·,6.2,·
Cc1ccc(NS(=O)(=O)c2cc([N+](=O)[O-])ccc2NNC(=S)Nc2cccc(Cl)c2)c(C)c1,-2.2,40.3,7.0,5.5,·,62.0*
O=C(N/N=C/c1ccc2ncccc2c1)c1ccco1,4.9,69.8*,-3.3,47.7*,55.0*,50.9*
C[C@@H]1CN([C@@H](C)CO)C(=O)c2cc(NS(=O)(=O)c3cn(C)cn3)ccc2O[C@@H]1CN(C)S(C)(=O)=O,·,·,·,·,-17.9,·
Cc1ccc(/C=N/Nc2nc(C(C)(C)C)cs2)o1,84.7*,-22.0,-78.2,-22.8,-52.3,8.6
COC(=O)CSc1nc(-c2ccc(F)cc2)cc(C(F)(F)F)n1,2.7,-13.3,-1.2,-1.4,·,5.3
CN1/C(=C\C(=S)NC(=O)c2ccc([N+](=O)[O-])cc2)C(C)(C)c2ccccc21,-3.8,58.2*,6.9,-6.1,11.7,-27.3
CN(C)CC(=O)N[C@H]1CC[C@H](CC(=O)NCc2ccccc2F)O[C@H]1CO,·,·,·,·,-1.6,·
CCCC(=O)Nc1ccc2c(c1)OC[C@H](C)N(C(=O)CC1CC1)C[C@H](C)[C@H](OC)CN(C)C2=O,·,·,·,·,-2.1,·
O=C(C[C@@H]1CC[C@H]2[C@@H](COC[C@@H](O)CN2C(=O)c2ccc(F)cc2)O1)NC1Cc2ccccc2C1,·,·,·,·,5.7,·
C/C(=N\Nc1cccc2cccnc12)c1ccccn1,46.0,69.6*,-46.7,-42.0,56.5*,-5.8
CCC(=O)N1CC2(C1)CN(C(=O)CN1CCOCC1)[C@H](CO)c1[nH]c3cc(OC)ccc3c12,·,·,·,·,11.3,·
O=C(Nc1ccccc1)Nc1ccc2ccccc2c1,91.7*,-24.2,-83.2,-9.5,-38.8,-53.9
SMILES,MITF TRPM1 HTS,TWEAK Fn14 block,MITF TRPM1 inh,EBV LMP1 NFkB,LGR2 inh,TROY NFkB inh
O=C(Nc1nnc(SCc2ccc(F)cc2)s1)c1ccccn1,-2.7,-15.6,0.6,45.0*,-15.1,32.8
COCC#Cc1cnc2c(c1)C(=O)N([C@H](C)CO)C[C@@H](C)[C@@H](CN(C)C(=O)NC1CCCC1)O2,·,·,·,·,-9.8,·
COc1cc2nc(Nc3ccc(C)c(Cl)c3)nc(N)c2cc1OC,-66.2,101.8*,69.8*,8.9,30.6,32.7
O=C(COc1ccc(/C=N/NC(=O)c2cc3ccccc3o2)cc1Br)Nc1ccccc1,-92.9,-15.5,93.2*,6.1,·,40.1
O=C(C[C@@H]1CC[C@@H](NS(=O)(=O)c2cccc(F)c2)[C@@H](CO)O1)N1CCCCC1,·,·,·,·,8.5,·
Cc1c(C(=O)OC2CCCCC2)[nH]c2c1C(=O)CC(C)(C)C2,53.1,-29.0,-59.7,-23.1,·,-31.7
C[C@H](CO)N1C[C@H](C)[C@H](CN(C)C(=O)Nc2ccc(F)cc2)Oc2ccc(NC(=O)Nc3ccccc3)cc2C1=O,·,·,·,·,13.1,·
Cc1ccc(C2=C/C(=C/c3cccs3)C(=O)O2)cc1,29.8,52.9*,-25.8,-2.7,-3.2,-31.8
CC(=NNC(=S)N1CC2CCC(CC2)C1)c1ccncn1,-75.6,-34.1,77.5*,35.2,9.6,-10.7
O=C1CCN(CCCN2CCC(=O)N(Cc3ccccc3)C2=S)C(=S)N1Cc1ccccc1,·,23.5,·,-9.7,-3.9,5.2
Oc1ccc(-c2cn3ccccc3n2)cc1O,63.6,1.5,-56.7,7.9,-25.3,-68.6
O=C(COc1ccc(Cl)cc1Cl)NC(=O)NC1CCCC1,126.6*,-53.1,-119.2,-42.0,-60.5,-28.9
O=C(NCC[C@@H]1CC[C@H](NS(=O)(=O)c2ccccc2F)[C@@H](CO)O1)c1ccc(F)cc1,·,·,·,·,-4.1,·
O=C(C[C@H]1C=C[C@H](NC(=O)c2cccc(F)c2)[C@@H](CO)O1)NCCN1CCCC1,·,·,·,·,23.7,·
CCNC(=S)Nc1ccc2c(c1)c(=O)n(C)n2Cc1cccc(C(F)(F)F)c1,·,16.9,·,·,-4.1,-0.4
Nc1ccc(Cn2ccc3c4c(N)nc(N)nc4ccc32)cc1,-84.3,-56.7,84.9*,22.0,27.3,3.6
O=C(c1ccc(S(=O)(=O)Cc2ccccc2F)c([N+](=O)[O-])c1)N1CCCC1,-18.5,36.8,18.2,9.3,45.2,9.6
CN1CCC(NCCC(c2ccc(F)cc2)c2ccc(Cl)cc2)CC1 (centres undefined),-79.8,-51.0,80.1*,-63.4,-8.4,-54.0
COCC#Cc1ccc2c(c1)O[C@H](CN(C)C)[C@@H](C)CN([C@H](C)CO)S2(=O)=O,·,·,·,·,-4.4,·
Oc1ccc(-c2cnc(-c3ccc(O)cc3)nc2)cc1,42.9,7.4,-41.7,-83.4,16.7,-50.4
N#C/C(=N/Nc1ccc([N+](=O)[O-])cc1)C(=N)N1CCCCC1,101.3*,0.7,-97.5,-45.7,-94.9,-13.1
